# According to PubChem BioAssay AID588852 (The Scripps Research Institute Molecular Screening Center, 2011):
# Out of some 360,000 compounds screened, about 4,600 (1.3%) were called active.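 Rule for the calls: active = percent inhibition above its own plate's cutoff, namely the mean of that plate's compound wells plus 3 SD; inactive = the rest.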 The list comes from a sample in which actives are over-represented; it also holds similar structures and randomly drawn compounds.
# Molecular target: Muscarinic acetylcholine receptor M1 (Homo sapiens) (UniProt P11229)
# Sequence (P11229 whole entry, looked up): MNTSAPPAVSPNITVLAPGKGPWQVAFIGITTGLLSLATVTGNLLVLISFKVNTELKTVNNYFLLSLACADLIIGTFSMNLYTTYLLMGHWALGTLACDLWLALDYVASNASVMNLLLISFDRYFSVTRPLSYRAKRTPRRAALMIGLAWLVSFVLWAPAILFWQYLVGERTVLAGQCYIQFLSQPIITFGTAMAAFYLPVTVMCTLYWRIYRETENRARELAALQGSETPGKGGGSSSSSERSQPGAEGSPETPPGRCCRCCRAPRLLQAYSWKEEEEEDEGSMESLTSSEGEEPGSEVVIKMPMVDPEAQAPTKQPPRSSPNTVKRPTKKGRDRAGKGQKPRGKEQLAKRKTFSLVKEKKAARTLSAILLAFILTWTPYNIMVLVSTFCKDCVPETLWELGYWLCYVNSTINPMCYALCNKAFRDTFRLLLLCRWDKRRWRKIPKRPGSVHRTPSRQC
# Assay: human M1 muscarinic receptor antagonists, primary screen, CHO-K1 cells, Fluo-8 calcium fluorescence, 1536-well (AID 588852);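 note: peak over basal fluorescence ratio during 140 s after agonist addition; 0% = ACh EC80 plus DMSO and 100% = DMSO alone without agonist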
# Conditions: CHO-K1 hM1, Fluo-8 calcium fluorescence, ACh EC80 antagonist; at 3 µM; hits give high values
row,Structure (SMILES),inhibition
1,CC1(C)CC(N2CCN(C(c3ccccc3)c3ccccc3)CC2)=CC(=[N+]2CCCCC2)C1,72.8% (active)
2,CCOc1ccc(CCN2C(=S)N([C@@H](CC(C)C)CN3CCC[C@@H]3CN3C(=S)NC[C@@H]3Cc3ccc(O)cc3)C[C@@H]2Cc2ccc(O)cc2)cc1,-5.61% (inactive)
3,Cc1cc2cc3c(cc2nc1SCC(=O)Nc1c(C)cccc1C)CCC3,-12.5% (inactive)
4,CCC(C(=O)Nc1ccc(C(C)C)cc1)c1ccccc1 (centres undefined),37.1% (active)
5,O=C(COC(=O)/C=C/c1ccc(Br)o1)Nc1cccc(S(=O)(=O)N2CCOCC2)c1,-15.6% (inactive)
6,CC(=O)c1nn(-c2ccccc2)c(=Nc2ccccc2)cc1C,2.25% (inactive)
7,O=S(=O)(Cc1nnnn1-c1ccc(Br)cc1)c1ccc(F)cc1,-2.5% (inactive)
8,CC1(c2cccc(Br)c2)NC(=O)N(CC(=O)NCCC2=CCCCC2)C1=O (centres undefined),-4.07% (inactive)
9,CC1=C2C(=O)OC(c3ccoc3)C2(C)CCC1 (centres undefined),-3.46% (inactive)
10,Cc1ccc(S(=O)(=O)N2CCOCC2)cc1C(=O)NCc1ccc(F)cc1,9.1% (inactive)
11,CCCC(=O)N1CCC1(C)C(=O)Nc1ccc(-n2cncn2)cc1 (centres undefined),-15.8% (inactive)
12,COc1ccc(NC(=O)/C(N=Nc2cccc(S(=O)(=O)Nc3ccc(SC(F)F)cc3)c2)=C(\C)O)cc1,-7.35% (inactive)
13,COc1ccc(Cl)cc1-c1cc(C(=O)Nc2cc(OC)c(OC)c(OC)c2)[nH]n1,0.33% (inactive)
14,CCOC1CS(=O)(=O)CC1OCC (centres undefined),-4.01% (inactive)
15,COc1ccc(-c2nc3c(s2)CCc2onc(-c4ccc(OC)cc4)c2-3)cc1,-8.59% (inactive)
16,O=C(c1ccc2c(c1)N(Cc1ccc(F)cc1)C(=O)c1ccccc1S2(=O)=O)N1CCN(c2ccccn2)CC1,-3.64% (inactive)
17,Cc1cccc(C)c1NC(=O)c1ccc(CN2CCc3ccccc3C2)cc1,4.61% (inactive)
18,CSCCNCc1cn(-c2ccc(F)cc2F)nc1-c1ccccc1C,-13.6% (inactive)
19,Cc1cccc(CN2CCN(C3CN(Cc4cn(Cc5ccccc5F)nn4)S(=O)(=O)C3)CC2)c1 (centres undefined),-4.3% (inactive)
20,COc1ccc(C(=O)OCC(=O)NCCCc2ccccc2)cc1OC,-14.8% (inactive)

row,Structure (SMILES),inhibition
1,Cc1ccccc1C(OCCN(C)C)C1CCCCC1 (centres undefined),99.8% (active)
2,CC(C)C(=O)Nc1nnc(SCC(=O)N2C(C)CCCC2C)s1 (centres undefined),-9.39% (inactive)
3,CC(NC(=O)Nc1ccccc1)c1ccccc1 (centres undefined),-2.37% (inactive)
4,CCOc1ccc2[nH]c(=O)c(CN(CCCO)S(=O)(=O)c3ccc(F)cc3)cc2c1,-1.99% (inactive)
5,Nc1nnc(SCC(=O)Nc2ccc3nc(SCC(=O)Nc4ccccc4)sc3c2)s1,30.3% (active)
6,CCCc1nc2ccccc2c(C(=O)OCc2nnc(-c3cc(OC)c(OC)c(OC)c3)o2)c1CC,24.3% (active)
7,CCN(CC)S(=O)(=O)c1ccc(OC(C)C)c(N)c1,-11.4% (inactive)
8,COCCn1c(SCC(=O)Nc2cc(OC)ccc2OC)nc2c(c1=O)SC(C)C2 (centres undefined),-11.7% (inactive)
9,COc1cc(/C=C/C(=O)N2c3ccccc3Sc3ccc(C(F)(F)F)cc32)cc(OC)c1OC,-6.22% (inactive)
10,Cc1ccc(Cl)c(OCC(=O)NN2CCN(C)CC2)c1,-16.2% (inactive)
11,COC(=O)c1ccc(CN2C(=O)C(Cc3ccccc3)ON=C2c2ncccc2C)o1 (centres undefined),0.28% (inactive)
12,CS(=O)(=O)c1ccccc1C(=O)Nc1ccc2sccc2c1,-10.3% (inactive)
13,COC(=O)CCCC1=CC2=C(c3ccccc3)C(=O)C(C)(OC(=O)C3CCCC3)C(=O)C2=CN1c1ccc(OC)cc1 (centres undefined),4.39% (inactive)
14,Cc1nc2c(OCc3ccc(Cl)cc3)cccn2c1N(C)Cc1cccs1,38.4% (active)
15,COc1ccc(NC(=O)CN(C)C(=O)c2cccc(S(=O)(=O)N3CCN(c4ccccc4)CC3)c2)cc1,57.7% (active)
16,Cc1ccc(S(=O)(=O)N2CCOCC2)cc1C(=O)OC1CCCCC1=O (centres undefined),0.72% (inactive)
17,COc1ccccc1CC(=O)Nc1ccc(S(=O)(=O)N2CCCC2)cc1,-9.64% (inactive)
18,Cc1ccc(S(=O)(=O)NCCC(=O)NC2CCN(Cc3ccccc3)CC2)cc1,-6.1% (inactive)
19,CN(Cc1ccccc1)CC(O)COc1ccc(CNCc2cc3ccccc3s2)cc1 (centres undefined),15.1% (inactive)
20,CC(C)(C)c1ccc(CCC2OCC(CN3CCOCC3)O2)cc1 (centres undefined),-5.48% (inactive)

row,Structure (SMILES),inhibition
1,COc1ccc(S(=O)(=O)NCCOc2ccccc2)cc1F,-7.76% (inactive)
2,COc1cccc(CNC(=O)CCC2CCCN(Cc3ccc(OC(F)F)cc3)C2)c1 (centres undefined),20.6% (inactive)
3,Cn1nnnc1SCC(=O)N1CCN(C(c2ccccc2)c2ccccc2)CC1,-2.38% (inactive)
4,Cc1cccc(CSc2nc3c(c(=O)n2C)SCC3)c1,55.3% (active)
5,O=C1CCN(CCc2ccccc2)CCN1CCOc1ccccc1,-21.3% (inactive)
6,Cc1occc(=O)c1OCc1ccc(F)cc1,-6.78% (inactive)
7,CN(CCO)C(=O)c1nc[nH]c1C(=O)N(C)Cc1ccccc1,-4.9% (inactive)
8,CCn1c(CNC(=O)c2cc(OC)c(OC)c(OC)c2)cc2cc(C)ccc21,47.9% (active)
9,CC(NC(=O)c1ccccc1SCC(=O)N1CCCC1)c1ccccc1 (centres undefined),-16.6% (inactive)
10,Cc1ccc(NC(=O)CN2CCc3ccccc3C2)cc1C,-11% (inactive)
11,CCc1ccc(N2CC(C(=O)NC3=NCCS3)CC2=O)cc1 (centres undefined),-11.6% (inactive)
12,COC(=O)c1ccc(COC(=O)c2cnc(Cl)c(Cl)c2)cc1,-11.6% (inactive)
13,CC(C)NC(=O)NCCCCCCS(C)=O (centres undefined),-12% (inactive)
14,Cc1cc(Nc2cc(N3CCN(C)CC3)nc(Sc3ccc(NC(=O)C4CC4)cc3)n2)n[nH]1,-2.83% (inactive)
15,CC12C(=O)N(n3cnnc3)C(=O)C1C1C=CC2C1 (centres undefined),2.29% (inactive)
16,C=C(C)c1cccc(C(C)(C)NC(=O)NCCN(CC)CC)c1,82.6% (active)
17,CCN(CC)c1ccc(NC(=O)CN2CCN(c3ccccn3)CC2)cc1,-1.84% (inactive)
18,CCCCNC(=O)CSc1nc2ccc(NC(=O)CSc3nnc(COc4ccccc4C)n3C)cc2s1,-13.4% (inactive)
19,C[C@@H]1CN([C@H](C)CO)C(=O)CCCn2nncc2CO[C@@H]1CN(C)S(=O)(=O)c1cccc(C#N)c1,-0.77% (inactive)
